# Measurements reported in PubChem BioAssay (EPA / NIEHS).
# Calls of active or inactive are those of the source. The calls were made as follows: active = hit-call score of the fitted dose curve at least 0.9, where 1 is the maximum; inactive = score below 0.9.
# Read-out: Protein phosphatase 2A (PPP2R4), PTPA (gene 5524)
# Experiment: LTEA_HepaRG_PPP2R4: Life Technologies and Expression Analysis (LTEA) Assay for Protein phosphatase 2A (PPP2R4) using HepaRG (AID 2283522)
# Details: mRNA level, 48 h; actives raise or lower the signal
# Description: LTEA_HepaRG is a cell based, multiplexed-readout assay that uses HepaRG, a human liver cell line, with measurements taken at 48 hours after chemical dosing on a 96-well plate.LTEA_HepaRG_PPP2R4 is one of 102 assay component(s) measured in the LTEA HepaRG cell culture assay. It is a marker of Cell proliferation, survival, death.Data from the assay component LTEA_HepaRG_PPP2R4 was analyzed into 1 endpoint. This assay endpoint, LTEA_HepaRG_PPP2R4, was analyzed with bidirectional fitting relative to DMSO as the negative control and baseline of activity. Using a type of inducible reporter, measures of mRNA induction for gain or loss-of-signal activity can be used to understand regulation of transcription factor activity. To generalize the intended target to other relatable targets, this assay endpoint is annotated to the phosphatase intended target family, where the subfamily is serine/threonine phosphatase.
# A total of 1060 chemcials from the ToxCast library were tested in eight-point concentration-response experiments. Cell culture and cytotoxicity assays were conducted at Thermo Fisher Scientific's Custom Services facility (Madison, WI). A single lot of human HepaRG cells (Thermo Fisher Scientific, Frederick, MD) was used for the cell culture experiments. 96-well format collagen type I coated plates of human HepaRG cells were prepared using established methods. Briefly, cryopreserved HepaRG cells were thawed, plated at a density of approximately 100,000 cells/well in HepaRG Thaw, Plate, and General Purpose media (HPRG770, Thermo Fisher Scientific), and incubated for 48 hours. 0.5% DMSO was selected as vehicle control to balance the requisite need of DMSO in HepaRG cultures to maintain differentiation (for example, baseline metabolism, proportions of hepatocytes vs. cholangiocytes), while enabling further hepatic receptor pathway activation (for example, PXR and CAR) in response to chemical exposure. 48 hours after plating, the culture medium was replaced with HepaRG Serum-Free Incudtion Media. Cells were exposed to each test chemical in duplicate and maintained in CO2 incubators for another 48 hours. Chemical plates were thawed to room temperature and 200x concentrations of treatment groups were prepared. 8-point conentration-reponse curves were made with the highest exposure at 100 uM, followed by half-log dilutions, all in 0.5% DMSO. Each test plate contained variouse controls, induction positive controls (1mM phenobarbital), cytotoxicity positive controls ([…] aflatoxin B1), vehicle controls (0.5% DMSO), and total lysis controls (0.5% DMSO). Cell morphology images were taken using an Essen IncuCyte FLR automated microscope, with six 96-well plates imaged in about 24 minutes. Images were captured and exported and JPEG files. Spent culture media was transfered to black-well plates for the LDH assay, and remaining media was sorted at -80 C for later use. Cells were treated with RLT buffer and frozen until shipped for gene expression analysis. Total RNA was isolated from the cell suspension in 75 uL of Buffer RLT (Qiagen, Germantown, MD 20874) by Quintiles/Expression Analysis (Durham, NC) using a custom isolation procedure. Total RNA from each plate well was transferred to a preamplification plate. Fluidigm's 96.96 Dynamic ArrayTM (Fluidigm, Amsterdam, the Netherlands) technology was used for gene expression analyses by quantitative reverse transcription polymerase chain reaction (qRT-PCR, performed by Quintiles/Expression Analysis, Durham, NC)89. Standard TaqManTM Assays (Applied Biosystems/ThermoFisher Scientific, Foster City, CA) were used to assess the expression of 93 genes selected based on their selectivity and sensitivity to important hepatic receptors known to be modulated by environmental chemicals; importance in human hepatocyte functionality; and hepatotoxicity. […]
SMILES,outcome,AC50
CN(C)C(=O)NC1(c2ccccc2)CCN(CC[C@@]2(c3ccc(F)c(F)c3)CN(C(=O)c3ccccc3)CCO2)CC1,inactive,
CC1=C(C)S(=O)(=O)CCS1(=O)=O,,74.4 µM (active)
O=C(O)CC(O)(CC(=O)O)C(=O)O,inactive,
OCC(CO)n1cnc(-c2ccc(F)cc2)c1-c1ccnc(Oc2ccccc2)n1,inactive,
O=C(N[C@@H](c1ccccc1)[C@@H]1CCCCN1)c1cccc(C(F)(F)F)c1Cl,,89.5 µM (active)
O=C1c2c(O)cccc2Cc2cccc(O)c21,inactive,
Cn1cnc2c1c(=O)[nH]c(=O)n2C,inactive,
OCC(O)CO,inactive,
NCCOCCOCCN,inactive,
CSc1ccc(Oc2ccc(S(N)(=O)=O)cc2CN(C)C)cc1C,inactive,
Cc1c(C)c2c(c(C)c1O)CCC(C)(COc1ccc(CC3SC(=O)NC3=O)cc1)O2 (stereo not given),inactive,
CC(C)(C)c1ccccc1,inactive,
COC(=O)CCC(=O)OC,inactive,
O=C(O)c1[nH]n(-c2ccc(S(=O)(=O)O)cc2)c(=O)c1N=Nc1ccc(S(=O)(=O)O)cc1,inactive,
C/C=C/c1ccc(OC)cc1,inactive,
NC=O,inactive,
CCCCCCCC(=O)OC,inactive,
N[C@@H](Cc1c[nH]c2ccccc12)C(=O)O,inactive,
CCCCOC(=O)CCCCC(=O)OCCCC,inactive,
CCc1nc(N)nc(N)c1-c1ccc(Cl)cc1,inactive,

SMILES,outcome,AC50
O=C1CCCCC1,inactive,
CCN(CC)CCOc1ccc(C(=C(Cl)c2ccccc2)c2ccccc2)cc1,inactive,
NC(=Nc1ccccc1)Nc1ccccc1,inactive,
O=C1O[C@H]([C@H](O)CO)C(O)=C1O,inactive,
CC1(C)C(=O)NC(=O)N1CO,inactive,
Oc1ccccc1O,inactive,
CC(=O)OC1CC(C)OC(C)O1 (stereo not given),inactive,
COc1ccc(OC(F)(F)F)cc1CN[C@H]1CCCN[C@H]1c1ccccc1,,90 µM (active)
CCCCC(CC)CO (stereo not given),inactive,
O=C1OC(c2ccc(O)cc2)(c2ccc(O)cc2)c2ccccc21,inactive,
CC(=O)CC(c1ccccc1)c1c(O)c2ccccc2oc1=O (stereo not given),inactive,
C/C=C/C=C/C(=O)O,inactive,
Cc1cc(SC2=C(O)C[C@@](CCc3ccc(N)cc3)(C(C)C)OC2=O)c(C(C)(C)C)cc1CO,inactive,
O=[Si]=O,inactive,
CC(=O)O,inactive,
Cc1ccc(C(C)(C)C)c(O)c1,inactive,
CCCCC(CC)COC(=O)CCCCCCCC(=O)OCC(CC)CCCC (stereo not given),inactive,
CC(C)COC(=O)CCCCC(=O)OCC(C)C,inactive,
Cc1occc(=O)c1O,inactive,
CC(=O)OCC(COC(C)=O)OC(C)=O,inactive,
